Test results reported in the supplement of paper PMC11732987, “Enantioselective OTUD7B fragment discovery through chemoproteomics screening and high-throughput optimisation” (Communications Chemistry, 2025).

Assays:
Test in all cases: log2 ratio of Biotin-Ahx-Ub-VS probe labelling (fragment/DMSO); higher = less target engagement (more negative = stronger competition), active = hit call of the paper (q ≤ 0.05, log2 ratio ≤ -1)
Conditions in all cases: compound concentration: 200 uM; treatment time: 3 h
USP34 = USP34 (UniProt Q70CQ2)
How it was run: (§1)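 HEK293T lysate, 495 µg per sample in Tris/CHAPS/IGEPAL buffer with protease inhibitors, was treated in triplicate with fragment at 200 µM or vehicle for 3 h and then with Biotin-Ahx-Ub-VS at 0.5 µM final for 1 h. Labelled DUBs were NeutrAvidin-enriched, digested with LysC and trypsin, and run by diaPASEF LC-MS/MS. Spectronaut label-free quantities were global-median-normalised, and values are average log2 fragment/vehicle ratios by unpaired t-test on proteins with ≥2 unique peptides.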

USP36 = biological target: T1, USP36 (UniProt Q9P275)
T1 sequence (whole entry): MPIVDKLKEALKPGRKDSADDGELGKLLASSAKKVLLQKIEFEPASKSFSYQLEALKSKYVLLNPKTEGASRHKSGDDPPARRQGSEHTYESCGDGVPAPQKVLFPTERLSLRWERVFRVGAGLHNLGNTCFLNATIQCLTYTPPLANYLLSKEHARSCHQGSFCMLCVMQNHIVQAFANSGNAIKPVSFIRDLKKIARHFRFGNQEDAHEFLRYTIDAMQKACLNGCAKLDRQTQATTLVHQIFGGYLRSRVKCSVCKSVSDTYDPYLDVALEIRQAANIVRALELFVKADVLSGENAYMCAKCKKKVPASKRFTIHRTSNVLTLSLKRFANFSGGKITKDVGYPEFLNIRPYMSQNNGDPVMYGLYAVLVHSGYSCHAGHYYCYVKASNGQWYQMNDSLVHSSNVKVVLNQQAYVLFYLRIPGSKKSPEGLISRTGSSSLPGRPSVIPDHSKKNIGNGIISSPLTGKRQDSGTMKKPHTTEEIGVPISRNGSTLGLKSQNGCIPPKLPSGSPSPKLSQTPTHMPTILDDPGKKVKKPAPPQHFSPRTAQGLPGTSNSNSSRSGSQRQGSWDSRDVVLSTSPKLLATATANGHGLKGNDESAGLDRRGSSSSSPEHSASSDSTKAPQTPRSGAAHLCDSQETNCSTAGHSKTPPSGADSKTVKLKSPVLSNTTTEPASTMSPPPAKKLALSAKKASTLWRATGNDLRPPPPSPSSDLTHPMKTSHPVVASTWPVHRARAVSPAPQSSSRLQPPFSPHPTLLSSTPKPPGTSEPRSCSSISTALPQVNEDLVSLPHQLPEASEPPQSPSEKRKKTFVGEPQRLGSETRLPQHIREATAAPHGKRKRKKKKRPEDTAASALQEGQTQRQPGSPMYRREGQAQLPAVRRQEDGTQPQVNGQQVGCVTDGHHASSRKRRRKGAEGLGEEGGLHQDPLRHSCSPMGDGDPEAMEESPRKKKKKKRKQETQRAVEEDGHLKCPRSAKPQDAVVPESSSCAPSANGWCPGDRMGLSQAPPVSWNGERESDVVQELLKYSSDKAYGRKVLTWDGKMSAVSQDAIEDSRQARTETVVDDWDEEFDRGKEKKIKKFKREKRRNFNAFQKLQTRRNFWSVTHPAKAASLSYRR
How it was run: as §1

USP38 = biological target: T2, USP38 (UniProt Q8NB14)
T2 sequence (whole entry): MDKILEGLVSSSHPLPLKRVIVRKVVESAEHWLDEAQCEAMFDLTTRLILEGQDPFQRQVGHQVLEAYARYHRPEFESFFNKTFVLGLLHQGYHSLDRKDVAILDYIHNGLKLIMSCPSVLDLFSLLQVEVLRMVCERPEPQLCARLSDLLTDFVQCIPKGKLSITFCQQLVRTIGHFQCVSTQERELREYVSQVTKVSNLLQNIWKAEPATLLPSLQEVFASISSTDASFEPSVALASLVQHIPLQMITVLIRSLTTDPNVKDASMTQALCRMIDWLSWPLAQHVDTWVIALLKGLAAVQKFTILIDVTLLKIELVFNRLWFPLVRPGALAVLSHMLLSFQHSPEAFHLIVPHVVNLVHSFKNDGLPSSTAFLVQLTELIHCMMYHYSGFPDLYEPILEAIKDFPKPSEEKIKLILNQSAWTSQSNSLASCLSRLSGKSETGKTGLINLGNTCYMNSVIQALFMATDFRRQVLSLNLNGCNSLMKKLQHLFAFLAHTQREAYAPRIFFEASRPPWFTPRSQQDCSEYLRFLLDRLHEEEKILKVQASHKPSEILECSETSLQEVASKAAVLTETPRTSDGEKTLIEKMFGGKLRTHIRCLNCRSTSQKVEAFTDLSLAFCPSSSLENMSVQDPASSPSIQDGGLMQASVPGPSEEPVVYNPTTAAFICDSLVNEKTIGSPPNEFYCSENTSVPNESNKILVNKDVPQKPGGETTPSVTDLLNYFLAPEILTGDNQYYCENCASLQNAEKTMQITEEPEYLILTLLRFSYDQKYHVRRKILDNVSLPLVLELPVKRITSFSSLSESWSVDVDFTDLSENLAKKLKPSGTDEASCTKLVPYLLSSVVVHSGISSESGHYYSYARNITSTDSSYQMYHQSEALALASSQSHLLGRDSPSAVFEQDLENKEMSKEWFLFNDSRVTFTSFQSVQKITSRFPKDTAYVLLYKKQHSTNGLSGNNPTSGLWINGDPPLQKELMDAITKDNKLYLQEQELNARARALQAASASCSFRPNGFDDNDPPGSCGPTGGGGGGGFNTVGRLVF
How it was run: as §1

USP39 = biological target: T3, USP39 (UniProt Q53GS9)
T3 sequence (whole entry): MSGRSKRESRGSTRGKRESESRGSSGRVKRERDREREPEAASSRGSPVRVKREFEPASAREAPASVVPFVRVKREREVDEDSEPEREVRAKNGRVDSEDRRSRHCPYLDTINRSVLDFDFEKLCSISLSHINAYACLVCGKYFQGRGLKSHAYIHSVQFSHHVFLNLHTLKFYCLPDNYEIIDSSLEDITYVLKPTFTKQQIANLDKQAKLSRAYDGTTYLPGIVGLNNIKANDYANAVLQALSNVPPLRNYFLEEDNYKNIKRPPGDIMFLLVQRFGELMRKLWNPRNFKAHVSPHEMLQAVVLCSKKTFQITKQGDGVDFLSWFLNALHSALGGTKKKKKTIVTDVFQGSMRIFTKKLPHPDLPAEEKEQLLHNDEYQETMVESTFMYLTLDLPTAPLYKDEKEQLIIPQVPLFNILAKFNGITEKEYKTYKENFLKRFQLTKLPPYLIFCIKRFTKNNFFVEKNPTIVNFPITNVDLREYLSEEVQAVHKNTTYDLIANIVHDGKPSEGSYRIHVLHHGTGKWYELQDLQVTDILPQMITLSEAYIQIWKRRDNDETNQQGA
How it was run: as §1

USP4 = biological target: T4, USP4 (UniProt Q13107)
T4 sequence (whole entry): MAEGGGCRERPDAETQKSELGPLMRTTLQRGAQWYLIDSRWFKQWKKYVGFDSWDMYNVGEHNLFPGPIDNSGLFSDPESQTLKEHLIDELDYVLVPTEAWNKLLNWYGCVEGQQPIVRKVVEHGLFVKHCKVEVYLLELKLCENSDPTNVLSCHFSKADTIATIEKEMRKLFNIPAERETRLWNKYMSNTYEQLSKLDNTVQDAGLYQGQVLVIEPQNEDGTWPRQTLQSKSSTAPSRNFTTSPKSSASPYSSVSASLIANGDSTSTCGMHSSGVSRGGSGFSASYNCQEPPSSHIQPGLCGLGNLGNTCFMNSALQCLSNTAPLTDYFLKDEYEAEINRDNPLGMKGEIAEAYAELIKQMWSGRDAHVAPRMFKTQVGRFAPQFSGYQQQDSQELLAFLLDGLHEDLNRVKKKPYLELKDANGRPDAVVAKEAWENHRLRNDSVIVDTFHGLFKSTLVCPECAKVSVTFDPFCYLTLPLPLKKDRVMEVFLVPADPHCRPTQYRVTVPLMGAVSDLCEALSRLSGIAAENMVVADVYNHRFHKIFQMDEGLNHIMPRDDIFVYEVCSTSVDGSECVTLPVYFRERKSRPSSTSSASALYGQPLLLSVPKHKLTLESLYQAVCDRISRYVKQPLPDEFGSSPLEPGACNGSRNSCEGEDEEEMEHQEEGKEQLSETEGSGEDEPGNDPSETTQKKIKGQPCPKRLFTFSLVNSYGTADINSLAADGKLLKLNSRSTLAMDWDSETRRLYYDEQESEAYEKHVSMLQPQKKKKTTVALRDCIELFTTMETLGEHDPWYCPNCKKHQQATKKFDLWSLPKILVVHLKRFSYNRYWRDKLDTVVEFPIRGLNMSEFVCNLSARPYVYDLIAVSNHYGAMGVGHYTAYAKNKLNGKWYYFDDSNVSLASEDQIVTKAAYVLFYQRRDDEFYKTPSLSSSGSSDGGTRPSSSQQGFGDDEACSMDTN
How it was run: as §1

Measured: log2 ratio of Biotin-Ahx-Ub-VS probe labelling

USP34, sequence (Q70CQ2 whole entry, the tested form may be a part): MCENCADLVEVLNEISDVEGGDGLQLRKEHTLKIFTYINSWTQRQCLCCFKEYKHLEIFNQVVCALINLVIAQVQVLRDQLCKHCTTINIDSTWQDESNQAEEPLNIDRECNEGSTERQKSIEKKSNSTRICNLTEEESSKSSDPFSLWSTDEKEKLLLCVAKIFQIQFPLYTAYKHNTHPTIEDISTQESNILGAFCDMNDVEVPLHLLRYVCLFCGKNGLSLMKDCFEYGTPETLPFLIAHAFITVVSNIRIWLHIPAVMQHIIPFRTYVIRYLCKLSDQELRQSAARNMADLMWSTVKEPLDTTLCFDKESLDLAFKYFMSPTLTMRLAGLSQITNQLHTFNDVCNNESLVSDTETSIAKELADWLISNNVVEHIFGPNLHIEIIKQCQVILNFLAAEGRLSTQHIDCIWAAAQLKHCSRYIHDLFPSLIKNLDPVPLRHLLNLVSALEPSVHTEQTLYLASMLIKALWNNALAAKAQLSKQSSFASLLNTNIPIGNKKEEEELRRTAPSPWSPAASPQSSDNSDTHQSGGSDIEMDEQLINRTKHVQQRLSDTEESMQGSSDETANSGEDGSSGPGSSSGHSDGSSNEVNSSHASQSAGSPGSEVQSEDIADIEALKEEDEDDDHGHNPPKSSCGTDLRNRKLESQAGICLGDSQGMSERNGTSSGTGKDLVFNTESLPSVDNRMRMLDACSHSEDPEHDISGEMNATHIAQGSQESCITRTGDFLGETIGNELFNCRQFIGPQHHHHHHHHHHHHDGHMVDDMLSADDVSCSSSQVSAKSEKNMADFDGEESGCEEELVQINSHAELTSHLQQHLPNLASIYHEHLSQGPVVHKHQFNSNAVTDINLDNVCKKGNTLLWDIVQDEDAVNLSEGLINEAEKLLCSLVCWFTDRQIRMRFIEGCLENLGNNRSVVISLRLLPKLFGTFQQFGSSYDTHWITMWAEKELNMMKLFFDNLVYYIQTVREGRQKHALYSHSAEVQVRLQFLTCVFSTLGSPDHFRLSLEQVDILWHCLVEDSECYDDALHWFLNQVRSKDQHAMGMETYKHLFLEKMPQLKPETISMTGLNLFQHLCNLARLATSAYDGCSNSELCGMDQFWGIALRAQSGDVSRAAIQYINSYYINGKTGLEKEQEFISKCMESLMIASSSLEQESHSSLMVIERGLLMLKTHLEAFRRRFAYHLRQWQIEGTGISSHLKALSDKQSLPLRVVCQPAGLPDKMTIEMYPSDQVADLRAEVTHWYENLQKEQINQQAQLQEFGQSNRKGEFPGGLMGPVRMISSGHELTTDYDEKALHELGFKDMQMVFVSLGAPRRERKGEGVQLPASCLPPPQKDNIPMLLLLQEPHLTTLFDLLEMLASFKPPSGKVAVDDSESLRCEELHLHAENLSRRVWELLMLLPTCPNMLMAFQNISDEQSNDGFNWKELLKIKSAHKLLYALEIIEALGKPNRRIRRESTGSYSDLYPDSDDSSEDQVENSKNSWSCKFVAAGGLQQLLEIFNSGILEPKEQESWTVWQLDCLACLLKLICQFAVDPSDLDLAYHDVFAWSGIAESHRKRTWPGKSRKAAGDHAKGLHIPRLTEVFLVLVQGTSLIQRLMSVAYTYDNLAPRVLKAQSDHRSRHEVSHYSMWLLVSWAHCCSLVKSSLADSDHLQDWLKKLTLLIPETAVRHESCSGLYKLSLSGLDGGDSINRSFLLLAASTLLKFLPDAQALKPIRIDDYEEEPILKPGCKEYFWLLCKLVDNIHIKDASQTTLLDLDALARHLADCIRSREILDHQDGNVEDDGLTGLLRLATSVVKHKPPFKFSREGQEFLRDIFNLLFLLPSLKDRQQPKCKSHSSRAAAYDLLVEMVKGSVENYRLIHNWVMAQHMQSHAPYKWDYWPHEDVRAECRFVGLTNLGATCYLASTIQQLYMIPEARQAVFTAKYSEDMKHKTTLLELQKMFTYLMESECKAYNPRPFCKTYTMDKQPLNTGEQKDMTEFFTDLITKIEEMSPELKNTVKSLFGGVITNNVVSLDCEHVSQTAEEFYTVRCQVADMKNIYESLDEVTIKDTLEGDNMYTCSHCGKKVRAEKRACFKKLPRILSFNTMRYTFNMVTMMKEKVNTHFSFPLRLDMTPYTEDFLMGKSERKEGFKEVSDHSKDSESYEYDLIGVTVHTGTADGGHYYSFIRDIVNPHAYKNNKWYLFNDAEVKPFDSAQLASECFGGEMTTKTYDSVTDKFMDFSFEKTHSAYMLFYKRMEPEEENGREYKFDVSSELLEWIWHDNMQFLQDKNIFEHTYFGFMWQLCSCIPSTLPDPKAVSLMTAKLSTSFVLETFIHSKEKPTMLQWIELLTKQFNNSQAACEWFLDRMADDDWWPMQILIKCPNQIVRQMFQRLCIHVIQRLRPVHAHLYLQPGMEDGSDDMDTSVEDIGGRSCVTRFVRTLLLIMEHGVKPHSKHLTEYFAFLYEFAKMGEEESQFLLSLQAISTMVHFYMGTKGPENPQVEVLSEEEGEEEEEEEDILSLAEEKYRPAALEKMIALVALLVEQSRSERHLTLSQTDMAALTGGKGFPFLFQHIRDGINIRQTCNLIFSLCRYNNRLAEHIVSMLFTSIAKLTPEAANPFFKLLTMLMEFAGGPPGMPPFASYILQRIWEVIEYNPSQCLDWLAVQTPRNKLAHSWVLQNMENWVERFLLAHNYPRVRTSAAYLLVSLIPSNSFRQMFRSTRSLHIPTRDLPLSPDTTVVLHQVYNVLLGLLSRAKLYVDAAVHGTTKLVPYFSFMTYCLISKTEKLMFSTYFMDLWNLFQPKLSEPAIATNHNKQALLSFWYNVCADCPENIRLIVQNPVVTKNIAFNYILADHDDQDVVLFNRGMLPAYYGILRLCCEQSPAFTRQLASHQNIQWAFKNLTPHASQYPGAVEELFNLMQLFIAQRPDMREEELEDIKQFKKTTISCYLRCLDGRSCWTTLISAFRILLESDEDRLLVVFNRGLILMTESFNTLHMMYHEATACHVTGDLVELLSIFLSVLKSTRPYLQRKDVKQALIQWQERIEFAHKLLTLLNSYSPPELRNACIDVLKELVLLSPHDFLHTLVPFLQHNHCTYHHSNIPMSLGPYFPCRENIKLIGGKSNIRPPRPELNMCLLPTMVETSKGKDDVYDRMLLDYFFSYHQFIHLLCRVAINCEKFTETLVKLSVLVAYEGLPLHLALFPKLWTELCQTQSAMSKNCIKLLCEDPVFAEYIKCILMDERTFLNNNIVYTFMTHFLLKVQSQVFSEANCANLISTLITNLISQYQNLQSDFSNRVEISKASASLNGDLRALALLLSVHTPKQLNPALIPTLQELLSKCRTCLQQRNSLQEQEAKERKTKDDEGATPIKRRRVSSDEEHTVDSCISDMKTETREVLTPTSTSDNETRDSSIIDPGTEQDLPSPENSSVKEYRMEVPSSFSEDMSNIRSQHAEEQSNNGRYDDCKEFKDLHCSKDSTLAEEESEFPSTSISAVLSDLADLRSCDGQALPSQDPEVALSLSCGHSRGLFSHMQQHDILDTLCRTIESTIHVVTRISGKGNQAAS

Cl.O=C(CCl)NC1(c2ncccn2)CCC1
inactive: USP34 0.0452 | USP36 0.109 | USP38 0.0726 | USP39 0.133 | USP4 0.0299
